# Inconclusive results are not listed. Entries that show only a call come without a potency. Values without a mark were called inactive. The source made the active and inactive calls. Unless noted, calls come from the whole dose curve; as a rule, active = well fitted curve in the direction sought with a large enough effect in the repeat runs; inconclusive = weak or mixed curves; inactive = no such curve, though single readings can be large; an effect the other way counts as inactive or inconclusive.
# Assays:
# [1] = qHTS assay to identify aromatase inhibitors - cell viability counter screen (AID 743084);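 note: cells stimulated with testosterone during compound exposure; nearly all actives have a fitted effect of over 55% in size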
# [2] = qHTS assay to identify small molecule that activate the aryl hydrocarbon receptor (AhR) signaling pathway - cell viability counter screen (AID 743086);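 note: HepG2 liver cells carrying the AhR DRE luciferase reporter; series mostly up to about 70 µM; nearly all actives have a fitted effect of over 45% in size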
# Outline: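 HepG2-AhR-luc (HG2L7.5c1) cells, 4000/well, were preincubated 5 h at 37C, exposed to compound in qHTS format for 24 hr at 37C, then given CellTiter-Fluor for 30 min; viability was read as fluorescence in the reporter wells.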
# [3] = target: Peroxisome proliferator-activated receptor gamma (Homo sapiens) (UniProt P37231); assay: qHTS assay to identify small molecule antagonists of the peroxisome proliferator-activated receptor gamma (PPARg) signaling pathway (AID 743191; calls by dose curve; note: series mostly up to about 63 µM; nearly all actives have a fitted effect of over 30% in size)
# Chain of Peroxisome proliferator-activated receptor gamma (Homo sapiens) (P37231 whole entry, looked up): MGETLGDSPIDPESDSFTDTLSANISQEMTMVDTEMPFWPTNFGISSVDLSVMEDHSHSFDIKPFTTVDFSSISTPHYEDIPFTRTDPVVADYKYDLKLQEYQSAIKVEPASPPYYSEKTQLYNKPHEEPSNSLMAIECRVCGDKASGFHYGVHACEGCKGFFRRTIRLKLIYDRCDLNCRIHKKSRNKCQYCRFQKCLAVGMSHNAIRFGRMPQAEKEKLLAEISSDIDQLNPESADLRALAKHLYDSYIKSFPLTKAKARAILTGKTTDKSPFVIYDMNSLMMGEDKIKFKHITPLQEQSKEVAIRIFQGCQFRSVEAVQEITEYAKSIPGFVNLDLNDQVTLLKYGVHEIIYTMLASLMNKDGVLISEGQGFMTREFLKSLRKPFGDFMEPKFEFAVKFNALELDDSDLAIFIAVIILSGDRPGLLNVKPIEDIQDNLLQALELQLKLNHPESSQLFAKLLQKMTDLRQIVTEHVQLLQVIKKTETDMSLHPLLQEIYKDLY
# Outline: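 GeneBLAzer PPARg UAS-bla HEK293H cells carrying a UAS-driven beta-lactamase reporter were plated at 3000 cells/well, preincubated 5 h at 37C, then given compound for 17 h at 37C; LiveBLAzer B/G FRET substrate was read after 1 h at room temperature.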
# [4] = qHTS assay to identify small molecule antagonists of the peroxisome proliferator-activated receptor gamma (PPARg) signaling pathway - cell viability counter screen (AID 743194); note: nearly all actives have a fitted effect of over 55% in size
# Outline: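 PPARg-UAS-bla HEK293H cells were plated, rested 5 h at 37 C, then treated with compounds plus rosiglitazone (50 nM final) for 17 h at 37 C; viability was then read by CellTiter-Glo luminescence after 30 min at room temperature.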
# [5] = qHTS assay for small molecule agonists of the antioxidant response element (ARE) signaling pathway - cell viability counter screen (AID 743203; calls by dose curve; note: nearly all actives have a fitted effect of over 55% in size)
# Outline: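 Luminescence read-out (CellTiter-Glo, 30 min at room temperature) measured cell viability in the same wells as the ARE beta-lactamase reporter. HepG2 ARE-bla cells were treated with compounds for 16 hrs at 37C/5% CO2.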
# [6] = qHTS assay for small molecule activators of the heat shock response signaling pathway - cell viability counter screen (AID 743209); note: nearly all actives have a fitted effect of over 50% in size
# Outline: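 HSE-bla HeLa; 1500 cells/well; overnight 37 C, 5% CO2; compound 5 h 37 C; LiveBLAzer B/G substrate 2.5 h RT; CellTiter-Glo 30 min RT; luminescence.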
# [7] = qHTS assay for small molecule activators of the heat shock response signaling pathway (AID 743210; active = well fitted activation curve with a large enough effect in the signal ratio in the repeat runs, with a control signal flat, not every such curve was filed as active; the % refers to the signal ratio; note: series mostly up to about 63 µM)
# Outline: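 Heat shock element–beta-lactamase HeLa reporter cells; qHTS with compounds for 5 h at 37 C; detection by FRET substrate fluorescence after 2.5 h at RT.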
# [8] = qHTS assay to identify small molecule agonists of the peroxisome proliferator-activated receptor delta (PPARd) signaling pathway - cell viability counter screen (AID 743211); note: nearly all actives have a fitted effect of over 55% in size
# Outline: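 PPARd-bla HEK293H cells (3000/well) were pre-incubated 5 h at 37 C, then exposed to compound for 17 h at 37 C. After 2 h with LiveBLAzer substrate, CellTiter-Glo was added to the same wells; luminescence read after 30 min at room temperature.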
# [9] = target: Peroxisome proliferator-activated receptor delta (Homo sapiens) (UniProt Q03181); assay: qHTS assay to identify small molecule agonists of the peroxisome proliferator-activated receptor delta (PPARd) signaling pathway (AID 743212; calls by dose curve)
# Chain of Peroxisome proliferator-activated receptor delta (Homo sapiens) (Q03181 whole entry, looked up): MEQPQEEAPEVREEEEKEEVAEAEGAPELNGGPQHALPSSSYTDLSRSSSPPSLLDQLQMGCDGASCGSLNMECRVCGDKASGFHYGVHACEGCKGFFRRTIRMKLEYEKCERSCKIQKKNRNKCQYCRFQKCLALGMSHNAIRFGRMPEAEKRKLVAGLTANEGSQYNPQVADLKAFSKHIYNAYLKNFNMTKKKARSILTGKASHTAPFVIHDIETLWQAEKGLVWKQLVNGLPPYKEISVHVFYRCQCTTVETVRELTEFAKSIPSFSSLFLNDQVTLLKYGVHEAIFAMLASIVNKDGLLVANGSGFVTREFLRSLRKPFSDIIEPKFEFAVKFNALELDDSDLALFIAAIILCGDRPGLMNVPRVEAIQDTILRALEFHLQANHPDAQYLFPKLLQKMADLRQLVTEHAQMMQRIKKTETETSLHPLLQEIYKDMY
# Outline: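 Beta-lactamase reporter read by fluorescence (LiveBLAzer B/G FRET, 2 h, room temperature). Test agents, in DMSO, incubated at 37 C with PPARd-bla HEK293H cells.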
# [10] = qHTS assay to identify small molecule antagonists of the peroxisome proliferator-activated receptor delta (PPARd) signaling pathway - cell viability counter screen (AID 743213); note: nearly all actives have a fitted effect of over 50% in size
# Outline: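 CellTiter-Glo was added to PPARd-bla HEK293H wells following 17 h compound treatment in the presence of 300 nM L165041. Luminescence was recorded after 30 min at room temperature.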
# [11] = target: Peroxisome proliferator-activated receptor delta (Homo sapiens) (UniProt Q03181); assay: qHTS assay to identify small molecule antagonists of the peroxisome proliferator-activated receptor delta (PPARd) signaling pathway (AID 743215; active = well fitted inhibition curve with a large enough effect in the signal ratio in the repeat runs, not every such curve was filed as active; the % refers to the signal ratio;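 note: cells stimulated with agonist L165041 at 300 nM final during compound exposure; series mostly up to about 62 µM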)
# Outline: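 HEK293H GeneBLAzer PPARd UAS-bla reporter cells; cpd + L165041 300 nM final, 17 h 37 C; LiveBLAzer B/G FRET substrate 2 h RT; fluorescence intensity read-out. Antagonist mode.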
# [12] = qHTS assay to identify small molecule agonists of the farnesoid-X-receptor (FXR) signaling pathway - cell viability counter screen (AID 743218); note: nearly all actives have a fitted effect of over 45% in size; note: potency is the fitted concentration of half-maximal effect
# Outline: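 Luminescence from CellTiter-Glo, read after 30 min at RT, reports viability of GeneBLAzer FXR-UAS-bla HEK 293T cells treated 16 h with compounds in the wells used for the beta-lactamase reporter.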
# [13] = qHTS assay to identify small molecule antagonists of the farnesoid-X-receptor (FXR) signaling pathway - cell viability counter screen (AID 743221; active = well fitted cell-killing curve with a large enough effect in the repeat runs, not every such curve was filed as active; note: nearly all actives have a fitted effect of over 50% in size; note: potency is the fitted concentration of half-maximal effect)
# Outline: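 GeneBLAzer FXR-UAS-bla HEK 293T cells, compound plus chenodeoxycholic acid (50 uM final), 16 h at 37 C. CellTiter-Glo added to the same wells after the beta-lactamase read; luminescence read after 30 min at room temperature as viability.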
# [14] = target: Vitamin D3 receptor (Homo sapiens) (UniProt P11473); assay: qHTS assay to identify small molecule agonists of the vitamin D receptor (VDR) signaling pathway (AID 743222; calls by dose curve)
# Chain of Vitamin D3 receptor (Homo sapiens) (P11473 whole entry, looked up): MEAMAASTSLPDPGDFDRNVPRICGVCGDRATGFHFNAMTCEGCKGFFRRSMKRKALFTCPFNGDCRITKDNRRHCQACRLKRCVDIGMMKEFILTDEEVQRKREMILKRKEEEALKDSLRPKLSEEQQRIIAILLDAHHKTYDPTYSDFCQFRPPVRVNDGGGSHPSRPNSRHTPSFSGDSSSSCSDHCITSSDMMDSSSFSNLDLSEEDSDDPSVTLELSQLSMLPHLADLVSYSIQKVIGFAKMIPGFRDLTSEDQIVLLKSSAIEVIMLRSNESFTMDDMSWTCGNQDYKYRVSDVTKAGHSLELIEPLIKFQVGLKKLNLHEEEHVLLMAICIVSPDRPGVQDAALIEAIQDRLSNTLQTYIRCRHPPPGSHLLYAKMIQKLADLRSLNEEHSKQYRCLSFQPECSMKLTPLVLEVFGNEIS
# Outline: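 Beta-lactamase reporter readout (LiveBLAzer B/G FRET, 2 h RT) in VDR-bla cells after 16 h compound treatment at 37C, 5% CO2; cells pre-incubated 4 h before pin transfer of DMSO solutions.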
# [15] = target: Vitamin D3 receptor (Homo sapiens) (UniProt P11473); assay: qHTS assay to identify small molecule antagonists of the vitamin D receptor (VDR) signaling pathway (AID 743223; active = well fitted inhibition curve with a large enough effect in the signal ratio in the repeat runs, not every such curve was filed as active; the % refers to the signal ratio)
# Outline: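 VDR-bla cells were treated with compound plus 3 nM final 1alpha,25-dihydroxyvitamin D3 for 16 h at 37C. Beta-lactamase reporter read by B/G FRET substrate fluorescence after 2 h at room temperature. qHTS format.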
# [16] = target: Bile acid receptor (Homo sapiens) (UniProt Q96RI1); assay: qHTS assay to identify small molecule antagonists of the farnesoid-X-receptor (FXR) signaling pathway (AID 743217; active = well fitted inhibition curve with a large enough effect in the signal ratio in the repeat runs, not every such curve was filed as active; the % refers to the signal ratio)
# Chain of Bile acid receptor (Homo sapiens) (Q96RI1 whole entry, looked up): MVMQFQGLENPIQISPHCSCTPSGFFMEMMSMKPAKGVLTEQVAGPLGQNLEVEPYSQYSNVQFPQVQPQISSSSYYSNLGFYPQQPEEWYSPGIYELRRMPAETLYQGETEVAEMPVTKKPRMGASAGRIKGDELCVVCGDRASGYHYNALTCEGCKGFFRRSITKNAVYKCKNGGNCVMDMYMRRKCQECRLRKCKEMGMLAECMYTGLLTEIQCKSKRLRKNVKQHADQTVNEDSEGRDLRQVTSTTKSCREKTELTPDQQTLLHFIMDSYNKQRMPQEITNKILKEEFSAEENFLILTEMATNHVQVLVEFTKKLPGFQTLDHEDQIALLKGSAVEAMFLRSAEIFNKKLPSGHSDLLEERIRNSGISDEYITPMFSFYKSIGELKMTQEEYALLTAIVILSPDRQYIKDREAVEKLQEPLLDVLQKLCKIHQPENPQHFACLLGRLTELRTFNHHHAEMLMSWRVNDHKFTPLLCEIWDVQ
# Outline: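 Read-out: beta-lactamase FRET fluorescence (LiveBLAzer B/G substrate, 2 h, room temperature) in GeneBLAzer FXR-UAS-bla HEK 293T cells. Compounds were co-dosed with 50 uM chenodeoxycholic acid (final) and incubated 16 h at 37 °C.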
# [17] = target: Bile acid receptor (Homo sapiens) (UniProt Q96RI1); assay: qHTS assay to identify small molecule agonists of the farnesoid-X-receptor (FXR) signaling pathway (AID 743220; active = well fitted activation curve with a large enough effect in the signal ratio in the repeat runs, not every such curve was filed as active; the % refers to the signal ratio)
# Outline: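 FXR-UAS-bla HEK 293T cells carrying a UAS-driven beta-lactamase reporter were plated for 5 h at 37C/5% CO2, then exposed to DMSO-dissolved Tox21 10K compounds for 16 h at 37C. A LiveBLAzer B/G FRET substrate was loaded for 2 h at room temperature before fluorescence reading.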
# [18] = qHTS assay for small molecule agonists of the antioxidant response element (ARE) signaling pathway (AID 743202; active = well fitted activation curve with a large enough effect in the signal ratio in the repeat runs, not every such curve was filed as active; the % refers to the signal ratio; note: potency is the fitted concentration of half-maximal effect)
# Outline: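 Following a 16 h, 37 C exposure of reporter HepG2 cells (ARE-driven beta-lactamase, 2,000 cells/well) to compounds, FRET substrate was applied for 2 h at room temperature and fluorescence intensity recorded.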
# [19] = target: Peroxisome proliferator-activated receptor gamma (Homo sapiens) (UniProt P37231); assay: qHTS assay to identify small molecule agonists of the peroxisome proliferator-activated receptor gamma (PPARg) signaling pathway (AID 743094; active = well fitted activation curve with a large enough effect in the signal ratio in the repeat runs, not every such curve was filed as active; the % refers to the signal ratio)
# Outline: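 HEK293H PPARg-bla cells, 5 h settle at 37C/5% CO2; compound (DMSO) 17 h, 37C; B/G FRET substrate 1 h RT; fluorescence intensity read-out. qHTS format.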
SMILES,Potency [1],Potency [2],Potency [3],Potency [4],Potency [5],outcome [6],outcome [7],Potency [8],Potency [9],Potency [10],outcome [11],Potency [12],Potency [13],outcome [14],outcome [15],outcome [16],outcome [17],Potency [18],Potency [19]
C1CCN(CN2CCCCC2)CC1,inactive,inactive,inactive,inactive,inactive,inactive,inactive,inactive,inactive,inactive,inactive,inactive,inactive,inactive,inactive,–,–,–,–
Cc1c(-c2cccnc2)c2ccccc2n1CCCCC(=O)O,inactive,inactive,–,inactive,inactive,inactive,inactive,inactive,–,inactive,inactive,inactive,inactive,inactive,inactive,inactive,inactive,–,–
CC(=O)Nc1ccccc1O,inactive,inactive,–,–,inactive,inactive,inactive,inactive,–,–,–,inactive,inactive,inactive,inactive,inactive,inactive,27.3 µM (active),–
CCC1=C(C)CN(C(=O)NCCc2ccc(S(=O)(=O)NC(=O)NC3CCC(C)CC3)cc2)C1=O (stereo not drawn),inactive,inactive,–,inactive,inactive,inactive,inactive,inactive,inactive,–,inactive,inactive,inactive,inactive,inactive,–,–,–,–
COc1ccc(/C=C/S(=O)(=O)NC(=O)c2ccc(C)cc2Cl)cc1,inactive,inactive,–,inactive,inactive,inactive,inactive,inactive,inactive,inactive,inactive,–,inactive,–,inactive,inactive,inactive,inactive,–
CCCCCCCCCCCC(=O)OCC,inactive,inactive,inactive,inactive,inactive,inactive,inactive,inactive,inactive,inactive,–,inactive,inactive,inactive,inactive,–,–,inactive,–
Cc1nc(C)c(C)nc1C,inactive,inactive,inactive,–,inactive,inactive,inactive,inactive,inactive,inactive,inactive,inactive,inactive,inactive,inactive,–,–,–,inactive
CC1(COc2ccc(CC3SC(=O)NC3=O)cc2)CCCCC1 (stereo not drawn),inactive,inactive,–,inactive,–,inactive,inactive,inactive,–,inactive,–,inactive,inactive,–,–,inactive,–,–,–
O=C(O)c1c2ccccc2cc2ccccc12,inactive,inactive,inactive,inactive,inactive,inactive,inactive,inactive,–,–,inactive,–,inactive,inactive,inactive,inactive,inactive,inactive,–
Cc1cccc(C)c1NC(=O)CN1CCCC1,inactive,inactive,inactive,inactive,inactive,inactive,inactive,inactive,–,inactive,–,inactive,inactive,inactive,–,–,–,inactive,–
CC1(C)CC(=O)CC(C)(C)N1,inactive,inactive,inactive,–,inactive,inactive,inactive,inactive,inactive,–,inactive,inactive,inactive,inactive,–,–,–,inactive,inactive
NC(=O)c1ccccc1C(N)=O,inactive,inactive,–,inactive,inactive,inactive,inactive,inactive,inactive,inactive,inactive,–,inactive,inactive,inactive,–,inactive,24.4 µM (active),inactive
NCCOCCOCCN,inactive,inactive,inactive,inactive,inactive,inactive,–,–,–,inactive,–,6.92 µM (active),19.5 µM (active),inactive,–,–,–,48.6 µM (active),–
CC(C(=O)O)c1ccc2c(c1)Cc1cccnc1O2 (stereo not drawn),inactive,inactive,–,inactive,inactive,inactive,inactive,inactive,inactive,inactive,inactive,–,inactive,inactive,inactive,–,–,inactive,inactive
S=c1[nH][nH]c(=S)s1,inactive,inactive,–,inactive,inactive,inactive,inactive,–,inactive,inactive,inactive,–,inactive,inactive,–,–,–,–,–
Cc1c(Nc2ncccc2C(=O)O)cccc1C(F)(F)F,inactive,inactive,–,inactive,inactive,inactive,inactive,inactive,–,–,–,–,–,–,–,–,–,–,–
COc1ccc(/C=C/c2cc(OC)cc(=O)o2)cc1,inactive,inactive,–,inactive,inactive,inactive,inactive,inactive,inactive,–,inactive,–,inactive,inactive,inactive,inactive,inactive,0.443 µM (active),inactive
O=C(O)c1cccc(C(=O)O)c1C(=O)O,inactive,inactive,–,inactive,inactive,–,inactive,inactive,–,–,–,inactive,inactive,inactive,–,–,–,–,inactive
C(/C=C/C=C/Nc1ccccc1)=Nc1ccccc1,inactive,inactive,–,inactive,inactive,inactive,inactive,inactive,–,inactive,inactive,inactive,inactive,inactive,inactive,inactive,inactive,–,inactive
CC(=O)c1ccc(Cl)c(Cl)c1Cl,inactive,inactive,–,inactive,inactive,inactive,inactive,inactive,–,inactive,–,–,inactive,inactive,inactive,–,–,inactive,inactive

# Reference: PubChem BioAssay (Tox21)
